Most compounds without a hit are left out; they make up all but 7.9% or so of the library.
MCF10A rereplic = induces DNA re-replication in MCF 10a normal breast cells; MCF 10A DNA re-replication, Hoechst nuclear intensity, 48 h; Potency, µM (series often up to 46.1 µM), usual class: activators; hit rate 2.9% among 350,000; AID 624296; note: nearly all actives have a fitted effect of over 50% in size
KB-3-1 tox = KB-3-1 parental cell cytotoxicity; AID 1347075; KB-3-1 viability, CellTiter-Glo ATP luminescence, 72 h; hit rate 1.4% among 400,000; Potency, µM (doses to about 46.1 µM), most hits filed as cytotoxic; note: nearly all actives have a fitted effect of over 60% in size
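Here the drug-naive KB-3-1 line serves as comparator for MDR sub-line selectivity; cells received compound titrations, 72 h at 37 °C, then CellTiter-Glo readout.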
HT1080-NT tox = kills 2HG-producing HT-1080-NT fibrosarcoma cells; AID 686970; hit rate 1.6% among 360,000; Potency, µM (highest dose often 46.1 µM), most hits filed as cytotoxic; HT-1080-NT fibrosarcoma viability, CellTiter-Glo ATP luminescence, 48 h;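 note: NT is the 2HG producing partner of a matched IDH1 knockdown line; nearly all actives have a fitted effect of over 55% in size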
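Fibrosarcoma NT cells, 750 per well in 5% FBS RPMI, were exposed to compound for 48 hours. Viability: CellTiter-Glo luminescence.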
SW480 rereplic = inducers of DNA re-replication in SW480 colon cancer cells | SW480 DNA re-replication, Hoechst DNA content imaging, 48 h | Potency, µM (top dose mostly 46.1 µM), hits mostly activators | hit rate 1.8% among 340,000; note: nearly all actives have a fitted effect of over 55% in size
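Hoechst fluorescence of nuclei (405 nm excitation, 500-530 nm emission) measured by plate-scanning imager after 48 hr compound exposure at 37 C; re-replication scored as increased number of nuclei with elevated intensity.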
HT1080 IDH1KD tx = kills HT-1080 cells with IDH1 knockdown; HT-1080 IDH1 knockdown viability, ATP luminescence, 48 h; Potency, µM (top dose mostly 46.1 µM), usual class: cytotoxic; hit rate 2% among 360,000; AID 686971
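Cytotoxicity counter-line: IDH1KD HT-1080, 48 h, CellTiter-Glo. Curves classed by r2, magnitude and activity.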
KB-V1 cytotox = kills drug-selected multidrug resistant KB-V1 cells | KB-V1 MDR cells viability, CellTiter-Glo, 72 h | Potency, µM (titrated, usually from 46.1 µM), actives largely listed as cytotoxic | hit rate 3.4% among 400,000; note: nearly all actives have a fitted effect of over 60% in size
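Following 72 h at 37 degrees C with compound, KB-V1 cell viability was read by CellTiter-Glo luminescence, medium being phenol-red-free DMEM plus 10% FBS; concentration-response parameters came from normalized, curve-fitted qHTS data.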
A number is an active result; - = inactive; ? = inconclusive; . = no result given; [ ] = another dose, or the depositor's remark. Calls come from the whole dose curve; as a rule, active = well fitted curve in the direction sought with a large enough effect; inconclusive = small, poorly fitted or top-dose-only effect, or another doubt; inactive = no such curve, though single readings can be large; an effect the other way counts as inactive or inconclusive.

SMILES	MCF10A rereplic	KB-3-1 tox	HT1080-NT tox	SW480 rereplic	HT1080 IDH1KD tx	KB-V1 cytotox
COc1nc(C#N)nc(N2CCCC2)n1	.	-	.	.	.	-
COc1ccc(OC)c(NS(=O)(=O)c2ccc(NC(C)=O)cc2)c1	?	?	-	-	-	21µM
Oc1ccc(C2=NN(c3ccccc3)C(c3ccc(F)cc3)C2)cc1 (stereo unspecified)	5.8µM	-	18µM	23µM	26µM	-
COc1ccc(-c2cn3cc(C)ccc3n2)cc1Br	-	-	-	-	-	-
CCCCCC(=O)OCc1ccc(C2=CC(=O)CC(C)(C)C2=O)cc1	.	-	-	.	-	-
Cc1cccc(Nc2nc3ccccc3n3nnnc23)c1	-	-	-	-	-	-
Cc1nn(Cc2ccccc2)c(C)c1NC(=O)Cn1nc([N+](=O)[O-])c(Cl)c1C	-	-	-	-	?	-
Cc1cc(C(=O)NNc2ccc(Cl)cc2)no1	7.3µM	?	2.3µM	-	2.6µM	-
O=C(CCCCl)Oc1ccc2cc(-c3ccc4ccccc4n3)c(=O)oc2c1	6.5µM	-	-	2.1µM	-	-
O=C(O)c1nnn(-c2cccc(C(F)(F)F)c2)c1-c1ccccc1	-	-	-	-	-	-
COc1ccccc1C(=O)Nc1c(C(=O)N(C)c2ccccc2)sc2nc(C)cc(C)c12	.	-	.	.	.	-
CN(C)c1cccc(C(=O)NNC(=O)/C=C/c2cccs2)c1	-	?	-	-	-	-
O=C(c1ccc2c(c1)OCCO2)C1CCN(S(=O)(=O)c2ccccc2F)CC1	-	-	-	-	?	23µM
CCCCOC(=O)c1cc(-c2ccc(/C=N/n3cnnc3)o2)ccc1Cl	-	-	-	-	-	18µM
CCSc1nnc(-c2ccc(Cl)cc2)c2ccccc12	-	-	-	-	-	-
CCCCCn1c(CN2CCCCC2C)nc2c1c(=O)n(C)c(=O)n2C (stereo unspecified)	?	-	-	-	-	4.61µM
COc1cc(OC)cc(C(=O)NC(C(=O)N2CCc3ccccc3C2)C(C)C)c1 (stereo unspecified)	?	?	?	18µM	?	?
O=C(Nc1cccc(Oc2ccccc2)c1)C1Cc2c(-c3ccc4c(c3)OCO4)ccnc2O1 (stereo unspecified)	.	-	?	.	?	-
COc1ccccc1CNc1nc2cc(-c3ccsc3)sc2c(=O)n1C	.	?	-	.	?	20.6µM
CN(C)CCN(C)Cc1c2ccccc2c(CN(C)CCN(C)C)c2ccccc12	?	-	?	?	21µM	-
CCn1nc(C)cc1C(=O)N1CCCC(C(=O)c2ccc3ccccc3c2)C1 (stereo unspecified)	?	-	-	-	-	-
Cc1ccc(C(C)C)c(OCC(=O)Nn2c(=O)[nH]c3ccccc3c2=O)c1	-	-	-	-	-	21µM
O=C(OCn1ncc(Cl)c(Cl)c1=O)c1cccc(C(F)(F)F)c1	5.8µM	4.6µM	?	5.8µM	21µM	?
COc1ccc(-c2nc(N)nc(C)c2Oc2ccccc2Br)c(O)c1	15µM	?	?	?	-[9.24 µM]	?
CC(C)Cc1nn2cc(-c3cccc(Br)c3)nc2s1	.	-	.	.	.	-
SMILES	MCF10A rereplic	KB-3-1 tox	HT1080-NT tox	SW480 rereplic	HT1080 IDH1KD tx	KB-V1 cytotox
Cn1c(CCN2CCOCC2)nc2cc(NC(=O)COc3ccccc3)ccc21	-	-	-	-	-	-
CC(Oc1ccc(F)cc1)C(=O)Nc1nc(-c2ccccn2)cs1 (stereo unspecified)	3.26µM	?	?	-	?	-
Cc1occc1C(=O)N/N=C/C=C\c1ccccc1[N+](=O)[O-]	-	-	-	-	-	-
CCOC(=O)C1=C(C)NC(C)=C(C(=O)OCC)C1c1cccc([N+](=O)[O-])c1	.	-	-	.	-	?
COc1ccc(C2c3ccc4ccccc4c3Oc3ncn(CCN4CCOCC4)c(=N)c32)cc1OC (stereo unspecified)	-	-	-	-	-	-
O=C(CN1CCCCC1)Nc1c2c(nc3ccccc13)N(c1ccccc1)CC2	?	-	11.6µM	?	16.4µM	?
COC(=O)c1ccc(/C=C/c2c(-c3ccsc3)oc3ccc(N4CCOCC4)cc23)cc1	5.8µM	?	-	-	-	-
c1ccc(C2[C@H]3CN(Cc4cccnc4)[C@H](c4ccccc4)C34CC2(c2ccccc2)C4)cc1 (stereo partly specified)	-	?	?	-	?	-
CC(C)CC(N)c1cn([C@@H](CCC(=O)O)C(=O)N2CCNCC2)nn1 (stereo partly specified)	-	-	-	-	-	-
CC1CCc2onc(C(=O)NCc3ccco3)c2C1 (stereo unspecified)	?	?	18µM	?	13µM	?
COc1ccccc1N1CCN(C(=O)c2oc3ccccc3c2C)CC1	?	-	-	15µM	-	-
Cc1oc2ccc(OS(C)(=O)=O)cc2c1C(=O)OC(C)C	-	-	-	-	-	13µM
CCOc1ccc(C(=O)Nc2nc3ccccc3[nH]2)cc1OCC	-	?	?	-	-	5.2µM
O=C(c1ccccc1Oc1ccc(C(F)(F)F)cc1[N+](=O)[O-])N1CCOCC1	-	-	-	-	-	-
Nc1nc(Cl)cc(Sc2ccc3ccccc3c2)n1	?	?	?	?	16.4µM	?
Nc1nc(Nc2ccccc2F)sc1C(=O)c1ccc(Cl)cc1	.	-	.	.	.	-
CCOc1ccccc1N(C)C(=O)c1sc2nc3n(c(=O)c2c1C)CCCC3	.	-	.	.	.	-
CCCCN(CC)C(=O)Cn1nc(C)c2c(C)n(-c3ccccc3)nc2c1=O	.	-	.	.	.	-
O=S(=O)(Nc1ccc2c(c1)nc1n2CCN(Cc2ccccc2)C1)c1ccc(Cl)cc1	?	?	-	?	-	-
OC(COC(c1ccccc1)c1ccccc1)CN1CCc2ccccc2C1 (stereo unspecified)	?	-	-	-	?	?
CNc1cc2c(cc1S(=O)(=O)Nc1ccc(C)c(C)c1)CCC(=O)N2	.	-	.	.	.	-

Screening results deposited in PubChem by National Center for Advancing Translational Sciences (NCATS).
